Only some compounds are listed: those with a hit (about 21% of all), similar ones and a draw of the others.
Pf growth 96h = P. falciparum growth inhibition at 96 hour, primary screen for plastid delayed-death inhibitors; Potency, µM (top dose mostly 28.7 µM), most hits filed as inhibitors; 320,000 tested, 6.9% active; AID 504834; P. falciparum luciferase reporter growth, 96 h
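Two parasite generations (96 h, 37 C, 5% CO2) of compound exposure in infected erythrocytes (0.05% parasitemia, 2% hematocrit). Luciferase-reporter P. falciparum; decreased luminescence indicates inhibited growth, aimed at apicoplast-acting delayed death.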
Cycloheximide cs = counter-screen hit for Shiga toxin inhibitors, cycloheximide. max response, %. cell reporter, cycloheximide protein synthesis inhibition counterscreen. 300,000 tested, 12% active. AID 2314; in the data active = max response mostly above about 13%, no sharp cut-off; inactive = mostly below about 14%; note: read at 38.3 µM for the half of the compounds with a filed dose
Shiga inhibitor = blocks Shiga toxin action in Vero cells. AID 2315. inhibition, % at 38.7 µM. Vero cells, Shiga toxin protein synthesis inhibition reporter. 290,000 tested, 9.2% active; in the data active = inhibition mostly above about 28%, no sharp cut-off; inactive = mostly below about 43%
Pf growth 48h = inhibits P. falciparum growth in the first generation, 48 h; P. falciparum luciferase growth in erythrocytes, 48 h; Potency, µM (series often up to 28.7 µM), actives largely listed as inhibitors; 310,000 tested, 5.9% active; AID 504832
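Luciferase-expressing P. falciparum in infected erythrocytes (2% hematocrit, 0.1% parasitemia final) in RPMI 1640/0.5% Albumax were exposed to compound for 48 hours at 37 C, 5% CO2; growth read as luminescence.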
Each line names hits and unclear results; the compound was inactive in the other large screens. Unless noted, calls come from the whole dose curve; as a rule, active = well fitted inhibition curve with a large enough effect; inconclusive = small, poorly fitted or top-dose-only effect, or another doubt; inactive = no such curve, though single readings can be large or run the other way.

Cc1cc(C)n(CC(=O)NNC(=O)c2ccc(NC(=O)CC#N)cc2)n1	none (no result: Cycloheximide cs, Shiga inhibitor)
Cc1cccc(C(=O)N[C@H](C(=O)Nc2ccc(C)c(S(=O)(=O)N(C)C)c2)C(C)C)c1	Pf growth 96h inconclusive, Pf growth 48h inconclusive
O=C(Oc1cccc2cccnc12)c1ccco1	Pf growth 96h 1.3µM, Pf growth 48h inconclusive
Cc1cc(/C=C2\SC(=O)N(C)C2=O)c(C)n1-c1ccc(O)cc1	Cycloheximide cs 34.1, Shiga inhibitor 51.0
Cc1cc(C)nc(NS(=O)(=O)c2ccc(NC(=O)c3cc(=O)c4ccccc4o3)cc2)n1	none
Cc1sc2nc(SCC(=O)C(C)(C)C)n(Cc3ccco3)c(=O)c2c1C	Pf growth 96h 10µM, Pf growth 48h 3.7µM
CSCC[C@H](NC(=O)N1CCn2c1nc1ccccc12)C(=O)NCc1ccc(C)cc1	Pf growth 48h inconclusive
O=C(Nc1nccs1)c1ccc(CSc2ccccc2)o1	Pf growth 96h inconclusive, Cycloheximide cs 58.4, Shiga inhibitor 106.9
O=C(c1ccccc1-c1nc(-c2ccccc2)no1)N1CCCC1	Pf growth 96h inconclusive, Cycloheximide cs 22, Shiga inhibitor 56
CCOC(=O)[C@H]1[C@H]2COc3ccc(OC)cc3[C@@H]2N2C(=O)c3cc(OC)c(OC)cc3NC(=O)[C@@]12C	Pf growth 96h inconclusive, Pf growth 48h 12µM (no result: Cycloheximide cs, Shiga inhibitor)
CN1/C(=C\C(=O)Nc2ccc(Br)cc2)C(C)(C)c2ccccc21	none
CCc1nn(CC(=O)N2CCN(c3ccc(F)cc3)CC2)c(=O)c2cc3occc3n12	none
COCCN1CN=C(Nc2nc3ccccc3s2)NC1	Cycloheximide cs 21, Shiga inhibitor 31
COc1ccccc1C(=O)NCCC(=O)OCC(=O)Nc1ccc(S(N)(=O)=O)cc1	none (no result: Cycloheximide cs, Shiga inhibitor)
COC(=O)c1ccc(CN2CCN(Cc3ccccc3)CC2)cc1	none (no result: Pf growth 48h)
COc1cc(S(=O)(=O)NCc2ccncc2)ccc1Br	none
CCCN1C=CC(=CC=C(C#N)C#N)C=C1	none
Cc1cc(C)cc(NC(=O)c2cc(=O)c3ccccc3o2)c1	Pf growth 96h inconclusive
O=C(N(c1ccccc1)c1ccccc1)N(c1ccccc1)c1ccccc1	Pf growth 96h inconclusive, Pf growth 48h inconclusive
Cc1ccccc1-c1cc(C(=O)NCc2cccc(C(F)(F)F)c2)nn1CC1CC(c2cccc([N+](=O)[O-])c2)=NO1 (stereo not drawn)	Pf growth 96h 6.6µM, Pf growth 48h 3.7µM (no result: Cycloheximide cs, Shiga inhibitor)
COc1ccccc1OCCN(C#N)c1nc(N(C)C)nc(N(C)C)n1	none
O=C(NN=C1CCCCC1)c1ccccc1-n1cccc1	none
CCOCCCNC(=O)c1cn(C)c2ccc(S(=O)(=O)N3CCCC3)cc2c1=O	Pf growth 96h 6.6µM
COc1ccc(C2(C(=O)c3ccccc3)C(=O)c3ccccc3C2=O)cc1	Cycloheximide cs 14, Pf growth 48h inconclusive
CCOc1ncccc1C(=O)Nc1ccc(OC)c(S(=O)(=O)N2CCCCC2)c1	none
COC(=O)c1ccc(NC(=O)CCN2CCN(Cc3ccccc3)CC2)cc1	Pf growth 48h 13.1µM
COc1ccc(N2CCN(C(=O)c3ccc(CS(=O)(=O)c4ccc(OC)cc4)o3)CC2)cc1	Pf growth 96h inconclusive (no result: Pf growth 48h)
COC(=O)C1CCN(C(=O)COC(=O)C2CCN(S(=O)(=O)c3ccc(C)c(C)c3)CC2)CC1	Pf growth 48h inconclusive (no result: Cycloheximide cs, Shiga inhibitor)
O=C(COc1ccc([N+](=O)[O-])cc1)NCC(c1cccs1)N1CCOCC1 (stereo not drawn)	Pf growth 48h inconclusive (no result: Cycloheximide cs, Shiga inhibitor)
Cc1ccc(N2C(=O)C3ON(c4ccccc4)C(c4ccncc4)C3C2=O)c(C)c1 (stereo not drawn)	Pf growth 96h inconclusive
C=CCc1ccccc1OCC(O)CN1CCN(C(=O)OCC)CC1 (stereo not drawn)	Pf growth 96h inconclusive, Pf growth 48h inconclusive
Fc1ccccc1-c1cc2ncccc2cn1	none (no result: Cycloheximide cs, Shiga inhibitor)
CCOC(=O)c1cc(-c2ccccc2)n(CC2CC(c3ccc(OC)cc3)=NO2)n1 (stereo not drawn)	none
CC(=O)c1cccc(NC(=O)c2onc(C)c2Cl)c1	Pf growth 96h inconclusive, Cycloheximide cs 17 (no result: Pf growth 48h)
Cn1cc(C(=O)N2CCc3ccccc3C2)c(=O)c2cc(S(=O)(=O)N3CCCCC3)ccc21	Pf growth 96h 3.7µM
Cc1ccc(-c2cc(C(=O)Nc3cnn(C(C)C)c3)no2)cc1	Cycloheximide cs 22.5
COc1ccc(-c2cnc3ncnn3c2N)cc1	none
CCOC(=O)c1[nH]c(C)c(C(=O)OCC)c1C	Cycloheximide cs 65, Shiga inhibitor 138 (no result: Pf growth 48h)
Cc1cc(C)cc(NC(=O)C2CCC(CNC(=O)[C@@H]3Cc4ccccc4CN3)CC2)c1 (stereo partly drawn)	none
CC(=O)OC1=C(C#N)Cn2ccc3cccc1c32	Pf growth 96h inconclusive, Pf growth 48h inconclusive
Cn1c(Cc2ccccc2)nnc1SCc1cc(=O)n2ccsc2n1	none
CC(O)C(O)C(O)C(O)/C=N/NC(=O)c1ccccc1 (stereo not drawn)	Pf growth 96h inconclusive, Cycloheximide cs 38, Shiga inhibitor 86, Pf growth 48h inconclusive
COc1ccc(C(=O)c2ccccc2O)c(O)c1	Pf growth 96h inconclusive, Pf growth 48h 4.15µM (no result: Cycloheximide cs, Shiga inhibitor)
CC1OC(Oc2c(-c3cc(O)c(O)c(O)c3)oc3cc(O)cc(O)c3c2=O)C(O)C(O)C1O (stereo not drawn)	Pf growth 48h 9.28µM
C=CCN1N=C(/C=C/c2ccc(OC)cc2)CCC1=O	Cycloheximide cs 54.3, Shiga inhibitor 114.6
O=C(Nc1ccc(NC(=O)c2cccs2)cc1)c1ccc2c(c1)OCCO2	none
O=C(Nc1ccc(Br)cc1)c1cc([N+](=O)[O-])cc([N+](=O)[O-])c1	Pf growth 48h 2.62µM (no result: Shiga inhibitor)
Oc1ccccc1-n1nc2ccc3nonc3c2n1	none
COc1ccc2nc(NCc3ccccc3)[nH]c2c1	Cycloheximide cs 24, Pf growth 48h inconclusive (no result: Pf growth 96h)
COc1ccc(C(=O)NCC(=O)OCc2c(Cl)cccc2Cl)cc1OC	Pf growth 48h inconclusive (no result: Cycloheximide cs, Shiga inhibitor)
CN(C(=O)COC(=O)c1ccc2[nH]c3c(c2c1)CCCC3)C1CCS(=O)(=O)C1 (stereo not drawn)	none
CC1CC(C)CN(C(=O)c2cc(S(=O)(=O)N3CCCCC3)ccc2Cl)C1 (stereo not drawn)	Pf growth 48h inconclusive (no result: Cycloheximide cs, Shiga inhibitor)
N#C/C(=C(/O)CCl)c1nc(-c2ccccc2)cs1	Cycloheximide cs 21.3, Shiga inhibitor 52.4
COc1ccc(C2CC(c3ccccc3)Oc3cc(OC)c(OC)c(OC)c32)cc1 (stereo not drawn)	none (no result: Pf growth 96h, Pf growth 48h)
COc1ccc(NC(NC(=O)c2ccc(OC)cc2)C(Cl)(Cl)Cl)cc1 (stereo not drawn)	Pf growth 96h 4.1µM, Pf growth 48h inconclusive
CC(=O)NC1=NN(C(C)=O)C(c2ccc(F)cc2)S1 (stereo not drawn)	none
CC(C)NC(=O)NC(=O)COC(=O)c1cc[n+]([O-])cc1	none
COc1cccc(C(c2nnnn2CCc2ccccc2)N2CCN(c3ccccc3)CC2)c1OC (stereo not drawn)	Pf growth 96h inconclusive, Pf growth 48h 4.7µM
C=CCNC(=S)N1CCN(Cc2ccccc2)CC1	none
CCOC(=O)C1CCN(C(c2cc3ccc(C)cc3[nH]c2=O)c2nnnn2C2CCCCC2)CC1 (stereo not drawn)	Pf growth 48h 1µM (no result: Pf growth 96h)
CCCN1C(=O)c2cc(C(=O)Nc3ccccc3CC)ccc2C1O (stereo not drawn)	Pf growth 96h 10µM (no result: Pf growth 48h)
O=C(/C=C/c1ccco1)Oc1ccc(C(=S)N2CCOCC2)cc1	Cycloheximide cs 35
CCC(C)Sc1ccc([C@H]2N[C@@](CC(C)C)(C(=O)OC)[C@H]3C(=O)N(CC)C(=O)[C@@H]23)cc1 (stereo partly drawn)	Pf growth 96h inconclusive, Pf growth 48h 9.3µM (no result: Cycloheximide cs, Shiga inhibitor)
Cc1cc(C)nc(NC2=NCCN2C(=S)Nc2c(C)cccc2C)n1	Pf growth 96h inconclusive
Cc1ccc(Nc2nc(N)nc(CSc3nnc(-c4ccncc4)o3)n2)cc1	Cycloheximide cs 14, Shiga inhibitor 48 (no result: Pf growth 96h)

Source: PubChem (National Center for Advancing Translational Sciences (NCATS))
